The record followed here is PubChem BioAssay (NCI).

This is part of a sample that, as a whole, favours compounds with a hit. Of some 79,000 tested, about 15% had one in any assay. A number with no mark means an inactive call. The source made the active and inactive calls. Rule as the data show it: active = growth inhibition above about 70%; inactive = the rest.

The nature of assay [1]: NCI Yeast Anticancer Drug Screen. Data for the rad50 strain (AID 155).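 Also: 0% = growth of vehicle-only cultures of the same strain.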 As to conditions: S. cerevisiae rad50 strain growth inhibition, hits give high values. The essentials:
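Yeast carrying a defined DNA repair defect were exposed to test compounds, and growth was compared with vehicle-treated controls to give percent inhibition.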

The nature of assay [2]: NCI Yeast Anticancer Drug Screen. Data for the mec2-1 strain (AID 157). As to conditions: S. cerevisiae mec2-1 strain, hits give high values. The essentials: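 Using mec2-1 yeast: add compound, measure growth, express inhibition versus vehicle-treated cultures.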
Assay [3] is described as follows: NCI Yeast Anticancer Drug Screen. Data for the sgs1 mgt1 strain (AID 161).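 Also: 0% = growth of cultures given vehicle only.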 As to conditions: S. cerevisiae sgs1 mgt1 strain, hits give high values. In a few lines:
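Yeast cells carrying a defined DNA-repair defect were exposed to test compounds. Growth inhibition was measured relative to vehicle-treated controls.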

Assay [4] in a line: NCI Yeast Anticancer Drug Screen. Data for the cln2 rad14 strain (AID 165).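 Also: 0% = growth equal to vehicle treated cultures.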 As to conditions: S. cerevisiae cln2 rad14 strain, hits give high values. In a few lines: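 Yeast strain cln2 rad14, bearing defects in cell cycle control and DNA repair, serves as the test system; values reflect growth inhibition compared with vehicle.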
A short description of assay [5]: NCI Yeast Anticancer Drug Screen. Data for the bub3 strain (AID 167). As to conditions: S. cerevisiae bub3 mutant strain, hits give high values. The essentials:
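Compounds were applied to a genetically altered yeast strain carrying a cell-cycle control defect. Growth inhibition was scored against vehicle-treated controls.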

The nature of assay [6]: NCI Yeast Anticancer Drug Screen. Data for the mlh1 rad18 strain (AID 175). As to conditions: S. cerevisiae mlh1 rad18 strain growth inhibition, hits give high values. In a few lines: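 Steps: expose repair-defective yeast to compound; measure growth; express inhibition against vehicle-treated controls.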
Setting [7] is: at 5.0 µM (retest, dose inferred, filed as 0.5).
The mark [8] stands for this setting: at 50.0 µM (retest, dose inferred, filed as 5.0).

In the case of `Cn1c(=NCCc2ccccc2)oc2ccc(Cl)cc21`, the growth inhibition in assay [1] (setting [7]) was -6%; in assay [1] (setting [8]), 17%; in assay [1] (at 50.0 µM) it was 6.15%; in assay [2] (setting [7]) it was -7%; in assay [2] (setting [8]), 9%; in assay [2] (at 50.0 µM), 1.7%. The growth inhibition in assay [3] (setting [7]) is -7%; in assay [3] (setting [8]), 29%; in assay [3] (at 50.0 µM) it was 30.3%; in assay [4] (setting [7]) it was -4%; in assay [4] (setting [8]), 16%; in assay [4] (at 50.0 µM) it was 73% (active). Besides, the growth inhibition in assay [5] (setting [7]) is 4%; in assay [5] (setting [8]) it was 33%; in assay [5] (at 50.0 µM), 18.6%; in assay [6] (setting [7]) it was -3%; in assay [6] (setting [8]), 25%; in assay [6] (at 50.0 µM) it was 18.6%.

Take `CCCCCCCCCCCCNCc1ccc2c(c1)OCO2`: the growth inhibition in assay [1] (setting [7]) is 98% (active); in assay [1] (setting [8]), 96% (active); in assay [1] (at 50.0 µM) it was 98.8% (active); in assay [2] (setting [7]), 99% (active); in assay [2] (setting [8]), 97% (active); in assay [2] (at 50.0 µM), 99.1% (active). The growth inhibition in assay [3] (setting [7]) is 99% (active); in assay [3] (setting [8]), 96% (active); in assay [3] (at 50.0 µM) it was 57.8%; in assay [4] (setting [7]), 99% (active); in assay [4] (setting [8]) it was 96% (active); in assay [4] (at 50.0 µM) it was 95.9% (active). Further, the growth inhibition in assay [5] (setting [7]) is 99% (active); in assay [5] (setting [8]) it was 95% (active); in assay [5] (at 50.0 µM), 98.7% (active); in assay [6] (setting [7]), 99% (active); in assay [6] (setting [8]), 95% (active); in assay [6] (at 50.0 µM) it was 99% (active).

Take `COC(=O)c1nc(=S)[nH]c(C(=O)OC)c1C(=O)c1c(C)[nH]c2ccccc12`: the growth inhibition in assay [1] (setting [7]) is -7%; in assay [1] (setting [8]), -2%; in assay [1] (at 50.0 µM), -25%; in assay [2] (setting [7]), -3%; in assay [2] (setting [8]), 7%; in assay [2] (at 50.0 µM) it was -5.5%. Further, the growth inhibition is 2% in assay [3] (setting [7]); 1% in assay [3] (setting [8]); -5.15% in assay [3] (at 50.0 µM); 1% in assay [4] (setting [7]); -4% in assay [4] (setting [8]); 30.7% in assay [4] (at 50.0 µM). The growth inhibition in assay [5] (setting [7]) was -6%; in assay [5] (setting [8]), -7%; in assay [5] (at 50.0 µM), -2.3%; in assay [6] (setting [7]) it was -7%; in assay [6] (setting [8]), -2%; in assay [6] (at 50.0 µM), 62.2%.

`O=C(c1ccccc1)C1Cc2ccccc2C1=O` (stereo not given): the growth inhibition in assay [1] (setting [7]) is 2%; in assay [1] (setting [8]), 39%; in assay [1] (at 50.0 µM) it was 78.5% (active); in assay [2] (setting [7]), -16%; in assay [2] (setting [8]) it was 2%; in assay [2] (at 50.0 µM) it was 50.1%. In addition, the growth inhibition in assay [3] (setting [7]) is 0%; in assay [3] (setting [8]) it was 5%; in assay [3] (at 50.0 µM), 86.5% (active); in assay [4] (setting [7]) it was 3%; in assay [4] (setting [8]), 1%; in assay [4] (at 50.0 µM), 19.8%. The growth inhibition in assay [5] (setting [7]) was 35%; in assay [5] (setting [8]), 13%; in assay [5] (at 50.0 µM) it was 4.4%; in assay [6] (setting [7]), 2%; in assay [6] (setting [8]), 11%; in assay [6] (at 50.0 µM) it was 84.2% (active).

For the compound `O=C1C(C=NC(=S)c2ccccc2)=C(O)c2ccccc21`, the growth inhibition is 22% in assay [1] (setting [7]); 72% (active) in assay [1] (setting [8]); -13.8% in assay [1] (at 50.0 µM); 23% in assay [2] (setting [7]); 68% in assay [2] (setting [8]); -12.1% in assay [2] (at 50.0 µM). Besides, the growth inhibition was 33% in assay [3] (setting [7]); 68% in assay [3] (setting [8]); 2.35% in assay [3] (at 50.0 µM); 20% in assay [4] (setting [7]); 48% in assay [4] (setting [8]); 10.1% in assay [4] (at 50.0 µM). Besides, the growth inhibition was 31% in assay [5] (setting [7]); 81% (active) in assay [5] (setting [8]); -4.7% in assay [5] (at 50.0 µM); 32% in assay [6] (setting [7]); 87% (active) in assay [6] (setting [8]); 6.45% in assay [6] (at 50.0 µM).

Turning to `C=C1C(=O)O[C@@H]2CC(CO)=C([C@@H](C)CCCO)[C@@H](OC(=O)/C(C)=C\C)[C@H]12`, the growth inhibition was 3% in assay [1] (setting [7]); 10% in assay [1] (setting [8]); 92.2% (active) in assay [1] (at 50.0 µM); 5% in assay [2] (setting [7]); 33% in assay [2] (setting [8]); 94.3% (active) in assay [2] (at 50.0 µM). Further, the growth inhibition is 4% in assay [3] (setting [7]); 25% in assay [3] (setting [8]); 93.8% (active) in assay [3] (at 50.0 µM); 1% in assay [4] (setting [7]); 6% in assay [4] (setting [8]); 92.2% (active) in assay [4] (at 50.0 µM). Also, the growth inhibition in assay [5] (setting [7]) is 9%; in assay [5] (setting [8]), 65%; in assay [5] (at 50.0 µM), 92.8% (active); in assay [6] (setting [7]), -2%; in assay [6] (setting [8]), 29%; in assay [6] (at 50.0 µM) it was -33.3%.

Regarding `COC(=O)[C@@H](O)[C@]1(C(=O)OC)C2O[C@@H](OC)[C@@H]1CCCCCC[C@H]2O`, the growth inhibition is 21% in assay [1] (setting [7]); 11% in assay [1] (setting [8]); -2.05% in assay [1] (at 50.0 µM); 10% in assay [2] (setting [7]); 11% in assay [2] (setting [8]); 0.45% in assay [2] (at 50.0 µM). The growth inhibition in assay [3] (setting [7]) is 10%; in assay [3] (setting [8]) it was 17%; in assay [3] (at 50.0 µM), -6.85%; in assay [4] (setting [7]), 17%; in assay [4] (setting [8]) it was 29%; in assay [4] (at 50.0 µM) it was 2.1%. For the same compound, the growth inhibition in assay [5] (setting [7]) is 18%; in assay [5] (setting [8]), 13%; in assay [5] (at 50.0 µM), 8.85%; in assay [6] (setting [7]) it was 19%; in assay [6] (setting [8]), 12%; in assay [6] (at 50.0 µM), -1.95%.

As for `CCCCCCCCCCCCCCNCC(OCC)OCC`, the growth inhibition in assay [1] (setting [7]) was 69%; in assay [1] (setting [8]) it was 98% (active); in assay [1] (at 50.0 µM), 90.7% (active); in assay [2] (setting [7]) it was 62%; in assay [2] (setting [8]) it was 99% (active); in assay [2] (at 50.0 µM), 93.4% (active). The growth inhibition is 83% (active) in assay [3] (setting [7]); 99% (active) in assay [3] (setting [8]); 93.2% (active) in assay [3] (at 50.0 µM); 61% in assay [4] (setting [7]); 98% (active) in assay [4] (setting [8]); 90.5% (active) in assay [4] (at 50.0 µM). Moreover, the growth inhibition in assay [5] (setting [7]) is 75% (active); in assay [5] (setting [8]), 99% (active); in assay [5] (at 50.0 µM), 91.5% (active); in assay [6] (setting [7]), 85% (active); in assay [6] (setting [8]), 98% (active); in assay [6] (at 50.0 µM), 91% (active).

As to `CC1(C(Cl)(Cl)Cl)C=CC(=NO)C=C1` (stereo not given), the growth inhibition in assay [1] (setting [7]) is 1%; in assay [1] (setting [8]) it was 28%; in assay [1] (at 50.0 µM), 65.8%; in assay [2] (setting [7]), 2%; in assay [2] (setting [8]) it was 34%; in assay [2] (at 50.0 µM) it was 21.4%. Besides, the growth inhibition was 1% in assay [3] (setting [7]); 44% in assay [3] (setting [8]); 70.8% (active) in assay [3] (at 50.0 µM); 3% in assay [4] (setting [7]); 26% in assay [4] (setting [8]); 30.1% in assay [4] (at 50.0 µM). Moreover, the growth inhibition in assay [5] (setting [7]) was -4%; in assay [5] (setting [8]), 29%; in assay [5] (at 50.0 µM) it was 18.7%; in assay [6] (setting [7]), -4%; in assay [6] (setting [8]), 34%; in assay [6] (at 50.0 µM), 54.1%.

Consider `C/C(=N\NC(=S)Nc1ccc(N(C)C)cc1)c1ccccn1`, for which the growth inhibition in assay [1] (setting [7]) was -1%; in assay [1] (setting [8]) it was 23%; in assay [1] (at 50.0 µM), 72.2% (active); in assay [2] (setting [7]), -4%; in assay [2] (setting [8]) it was 68%; in assay [2] (at 50.0 µM), 97.5% (active). For the same compound, the growth inhibition is -2% in assay [3] (setting [7]); 74% (active) in assay [3] (setting [8]); 79.7% (active) in assay [3] (at 50.0 µM); 1% in assay [4] (setting [7]); 72% (active) in assay [4] (setting [8]); 31.8% in assay [4] (at 50.0 µM). The growth inhibition in assay [5] (setting [7]) was -1%; in assay [5] (setting [8]), 35%; in assay [5] (at 50.0 µM), 46.3%; in assay [6] (setting [7]), -7%; in assay [6] (setting [8]) it was 78% (active); in assay [6] (at 50.0 µM), 82.3% (active).
